PubChem BioAssay
Results filed as inconclusive are left out. Activity calls are given as the source filed them. Unless noted, no rule for the calls is given here.

How the values were obtained:
[1] = biological target: ATP-dependent translocase ABCB1 (Homo sapiens) (UniProt P08183); assay: P-glycoprotein substrate transport blockade – cell-based (AID 377; in the data active = fluorescence slope change above about 50%); details: MDR1-expressing cells, fluorescent substrate accumulation slope; stronger effect = higher value; concentration not given here
[2] = compounds altering Cy5-DNA-NS3h complex signal – biochemical, LOPAC1280, artefact control for HCV NS3 helicase inhibitor project (AID 687037); details: Cy5-DNA-NS3h complex fluorescence interference counterscreen
[3] = viability loss in pontine glioma line – cell-based, SU-DIPG-XVII, MIPE5.0, CellTiter-Glo, qHTS, dose response (AID 1347060; cut-off not given, nearly all actives have AC50 up to about 26 µM;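 as to AC50: cells exposed to compound for 48 hours before viability readout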); details: CellTiter-Glo ATP luminescence
[4] = viability loss in pontine glioma line – cell-based, SU-DIPG-XIII, MIPE4.0, CellTiter-Glo, qHTS, dose response (AID 1347061; cut-off not given, nearly all actives have AC50 up to about 37 µM;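 also: cells exposed to compound for 48 hours before readout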); details: CellTiter-Glo ATP luminescence
[5] = viability loss in pontine glioma line – cell-based, JHH-DIPG-1, MIPE4.0, CellTiter-Glo, qHTS, dose response (AID 1347062; cut-off not given, nearly all actives have AC50 up to about 27 µM;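 as to AC50: cells exposed to compound for two days before readout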); details: JHH-DIPG-1 viability, CellTiter-Glo ATP luminescence
[6] = viability loss in pontine glioma line – cell-based, SU-DIPG-IV, MIPE4.0, CellTiter-Glo, qHTS, dose response (AID 1347063; cut-off not given, nearly all actives have AC50 up to about 30 µM;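 also: compound exposure lasted 48 hours before the viability readout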); details: CellTiter-Glo ATP luminescence
[7] = viability loss in pontine glioma line – cell-based, SU-DIPG-XIII, MIPE5.0, CellTiter-Glo, qHTS, dose response (AID 1347064; cut-off not given, nearly all actives have AC50 up to about 23 µM;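 as to AC50: cells exposed to compound for 48 hours before the viability read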); details: CellTiter-Glo ATP luminescence
[8] = viability loss in pontine glioma line – cell-based, SU-DIPG-XXV, MIPE5.0, CellTiter-Glo, qHTS, dose response (AID 1347065; cut-off not given, nearly all actives have AC50 up to about 26 µM;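 also: cells exposed to compound for 48 hours before ATP readout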); details: CellTiter-Glo ATP luminescence
[9] = growth inhibition of DIPG cells – cell-based, MIPE4.0 library, CellTiter-Glo luminescence, qHTS (AID 1347066; cut-off not given, nearly all actives have AC50 up to about 30 µM;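 also: cells exposed to compound for 48 hours before readout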); details: SU-DIPG-VI viability, CellTiter-Glo ATP luminescence
[10] = growth inhibition of DIPG cells – cell-based, MIPE5.0 library, qHTS (AID 1347068; cut-off not given, nearly all actives have IC50 up to about 30 µM;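 as to IC50: cells exposed to compound for 48 hours before viability readout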); details: SU-DIPG-XXV viability
[11] = blockers of cellular phospholipid synthesis – cell-based, LOPAC library, screen 4, primary screen (AID 1347384); details: animal cells, phospholipid biosynthesis inhibition screen; at 10 µM
[12] = biological target: Mitogen-activated protein kinase 7 (Homo sapiens) (UniProt Q13164); assay: Gal4-ERK5 driven luciferase induction – cell-based, HTS, primary screen (AID 1508626;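 active = luciferase signal above three times the same-plate solvent-only control wells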;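 also: luciferase driven by Gal4-ERK5 fusion binding five Gal4 sites before minimal TATA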); details: HeLa Gal4-ERK5 transactivation, 18 h, at 5 µM, stronger effect = higher value
[13] = growth inhibition, single agent or in combination, cell-based, chromothripsis tumors, cisplatin or BGB combos (AID 1671449; in the data active = inhibition above about 80%;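 also: cells exposed for 96 hours; 0% = vehicle DMSO and 100% = killing by high DMSO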); details: LFS_MB_P medulloblastoma cells
[14] = growth inhibition, single agent and combos, cell-based, chromothripsis tumors, cisplatin or BGB combos (AID 1671450; in the data active = inhibition above about 80%;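 also: cells exposed to compound for four days; 0% = vehicle DMSO and 100% = cell killing by high DMSO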); details: HDN33 neuroblastoma cells, stronger effect = higher value
[15] = growth inhibition, single agents and combos, ICB984, cell-based, cisplatin or BGB combos, synergistic combos for chromothripsis tumors (AID 1671451); details: ICB984 medulloblastoma cells, drug combinations, stronger effect = higher value;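 also: cells exposed for 96 hours before readout; 0% = vehicle DMSO and 100% = killing by high DMSO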
[16] = growth inhibition, single agents and combos, HTB85, cell-based, BGB or cisplatin IC20 combos, synergistic combos for chromothripsis tumors (AID 1671453; in the data active = inhibition above about 80%;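 also: cells exposed for 96 hours before readout; 0% = vehicle DMSO and 100% = high DMSO killing control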); details: HTB85 osteosarcoma cells, drug combinations, stronger effect = higher value
[17] = growth inhibition, MDA-MB-436, cell-based, BGB or cisplatin combos, synergistic combos for chromothripsis tumors (AID 1671458); details: MDA-MB-436 breast carcinoma growth inhibition, drug combinations, stronger effect = higher value;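 also: cells exposed for 96 hours; 0% = vehicle DMSO and 100% = killing by high DMSO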
[18] = BT084 cell growth, single and combined drugs, ICGC_MB145, cisplatin and BGB IC40 combos (AID 1671461; in the data active = inhibition above about 80%;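 also: cells exposed to drugs for 96 hours; 0% = vehicle DMSO and 100% = high DMSO full killing control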); details: BT084 medulloblastoma cells, drug combinations, stronger effect = higher value
[19] = tested on: Aerobactin synthetase IucA (Klebsiella pneumoniae); assay: inhibition of K. pneumoniae IucA enzyme – biochemical, Tocris library, absorbance (AID 1345561); details: purified IucA enzyme assay, absorbance (OD) read-out; stronger effect = lower value;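 tested at 8 µM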;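 also: 100% = enzyme without compound and 0% = no enzyme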
[20] = JHH-DIPG-1 glioma cell viability, MIPE5.0 library, CellTiter-Glo luminescence, qHTS (AID 1347067; cut-off not given, nearly all actives have AC50 up to about 26 µM;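 also: cells exposed to compound for 48 hours before readout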); details: JHH-DIPG-1 glioma viability, CellTiter-Glo ATP luminescence

Mitogen-activated protein kinase 7 (Homo sapiens), sequence (Q13164 whole entry, looked up, the tested form may be a part): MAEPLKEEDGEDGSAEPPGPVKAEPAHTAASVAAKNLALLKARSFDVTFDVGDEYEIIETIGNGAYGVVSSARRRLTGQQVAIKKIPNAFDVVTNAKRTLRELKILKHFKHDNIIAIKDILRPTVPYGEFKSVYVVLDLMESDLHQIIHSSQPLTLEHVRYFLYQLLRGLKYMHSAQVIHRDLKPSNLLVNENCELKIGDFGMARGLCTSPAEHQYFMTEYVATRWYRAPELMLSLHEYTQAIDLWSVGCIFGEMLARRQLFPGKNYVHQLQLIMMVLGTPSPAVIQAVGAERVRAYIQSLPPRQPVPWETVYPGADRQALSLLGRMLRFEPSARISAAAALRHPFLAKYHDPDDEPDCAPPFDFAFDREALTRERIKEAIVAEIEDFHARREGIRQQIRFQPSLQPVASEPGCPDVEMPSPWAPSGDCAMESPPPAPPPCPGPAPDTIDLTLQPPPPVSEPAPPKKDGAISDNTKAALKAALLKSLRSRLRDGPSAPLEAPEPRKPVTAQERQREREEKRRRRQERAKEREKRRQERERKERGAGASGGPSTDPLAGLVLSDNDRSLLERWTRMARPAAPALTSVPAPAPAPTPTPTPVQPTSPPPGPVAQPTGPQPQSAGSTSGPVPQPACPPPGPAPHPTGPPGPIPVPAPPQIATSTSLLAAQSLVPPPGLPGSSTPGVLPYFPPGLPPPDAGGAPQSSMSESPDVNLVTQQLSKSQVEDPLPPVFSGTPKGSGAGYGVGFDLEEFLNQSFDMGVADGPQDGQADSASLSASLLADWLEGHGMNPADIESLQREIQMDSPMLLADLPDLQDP
ATP-dependent translocase ABCB1 (Homo sapiens), sequence (P08183 whole entry, looked up): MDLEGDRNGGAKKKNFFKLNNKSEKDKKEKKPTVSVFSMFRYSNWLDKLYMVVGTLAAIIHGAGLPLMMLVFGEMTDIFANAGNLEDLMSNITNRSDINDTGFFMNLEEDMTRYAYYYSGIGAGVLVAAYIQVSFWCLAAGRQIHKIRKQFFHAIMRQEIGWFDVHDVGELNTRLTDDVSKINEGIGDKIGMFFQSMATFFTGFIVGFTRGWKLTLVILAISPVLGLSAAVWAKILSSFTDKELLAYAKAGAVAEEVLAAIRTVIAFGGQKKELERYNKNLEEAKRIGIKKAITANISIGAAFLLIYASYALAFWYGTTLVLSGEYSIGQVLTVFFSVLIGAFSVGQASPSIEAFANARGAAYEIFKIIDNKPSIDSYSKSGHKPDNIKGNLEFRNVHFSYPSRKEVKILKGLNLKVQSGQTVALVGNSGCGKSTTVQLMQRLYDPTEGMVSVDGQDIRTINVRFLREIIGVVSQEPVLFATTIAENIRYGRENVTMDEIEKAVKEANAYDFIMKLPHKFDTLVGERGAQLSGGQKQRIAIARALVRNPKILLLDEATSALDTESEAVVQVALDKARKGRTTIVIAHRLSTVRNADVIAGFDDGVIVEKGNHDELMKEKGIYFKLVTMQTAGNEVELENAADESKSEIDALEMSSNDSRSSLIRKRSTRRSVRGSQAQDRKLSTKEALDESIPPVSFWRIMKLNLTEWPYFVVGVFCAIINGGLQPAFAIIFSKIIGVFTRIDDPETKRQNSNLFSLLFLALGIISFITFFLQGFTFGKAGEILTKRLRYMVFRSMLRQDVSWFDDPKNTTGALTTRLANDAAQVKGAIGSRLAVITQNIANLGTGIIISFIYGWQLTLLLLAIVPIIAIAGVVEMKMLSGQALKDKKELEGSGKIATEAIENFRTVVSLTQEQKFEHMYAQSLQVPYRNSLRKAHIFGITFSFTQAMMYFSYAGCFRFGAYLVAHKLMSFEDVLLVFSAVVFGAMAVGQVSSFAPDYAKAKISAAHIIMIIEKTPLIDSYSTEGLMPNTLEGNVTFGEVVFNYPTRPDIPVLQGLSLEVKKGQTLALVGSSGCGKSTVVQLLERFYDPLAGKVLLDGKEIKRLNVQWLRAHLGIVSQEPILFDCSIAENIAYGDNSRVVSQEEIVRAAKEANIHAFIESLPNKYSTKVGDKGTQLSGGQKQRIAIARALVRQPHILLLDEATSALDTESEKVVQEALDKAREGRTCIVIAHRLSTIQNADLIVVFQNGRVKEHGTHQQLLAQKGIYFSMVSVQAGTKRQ

For NCC1(CC(=O)O)CCCCC1, the fluorescence slope change [1] was 23.2% (inactive), the fluorescence ratio (interference) [2] was 1 (inactive) and the outcome [3] was “inactive”. For the same compound, the outcome [4] was “inactive”, the outcome [5] was “inactive” and the outcome [6] was “inactive”. For the same compound, the outcome [7] was “inactive”, the outcome [8] was “inactive” and the outcome [9] was “inactive”. The outcome [10] was “inactive”, the outcome [11] was “inactive” and the luciferase signal [12] was 76 AU (inactive).

With Cn1c(CCCC(=O)O)nc2cc(N(CCCl)CCCl)ccc21 the fluorescence ratio (interference) [2] was 1 (inactive), the AC50 [3] was 20900 nM (active) and the outcome [7] was “inactive”. The outcome [8] was “inactive”, the outcome [9] was “inactive” and the outcome [10] was “inactive”. The outcome [11] was “inactive”, the inhibition ([13]; at 0.5 µM, stronger effect = higher value) was -19.5% (inactive) and the inhibition ([13]; measured here: combination with BGB IC20, at 0.005 µM) was -18.2%. It also gave an inhibition ([13]; measured here: combination with BGB IC40, at 0.005 µM) of -30.6%, an inhibition ([13]; measured here: combination with BGB IC40, at 0.05 µM) of -11.9% and an inhibition ([13]; measured here: combination with cisplatin, at 0.5 µM, stronger effect = higher value) of -29.9%. For the same compound, the inhibition ([13]; measured here: combination with cisplatin, at 5 µM, stronger effect = higher value) was -14.2%, the inhibition ([14]; BGB combo, at 5 µM) was -27.8% and the inhibition ([14]; at 0.5 µM) was -43.6% (inactive). It also gave an inhibition ([14]; cisplatin combo, at 5 µM) of -18.8%, an inhibition ([14]; measured here: with BGB IC20 combination, at 0.5 µM) of -46.1% and an inhibition ([14]; measured here: with cisplatin IC20 combination, at 0.5 µM) of -39.8%. The inhibition ([14]; single agent, at 5 µM) was -57.4%, the inhibition ([15]; BGB IC20 combo, at 0.005 µM) was 6.09% and the inhibition ([15]; BGB IC40 combo, at 0.005 µM) was -55.7%. For the same compound, the inhibition ([15]; BGB IC40 combo, at 0.05 µM) was -19.6%, the inhibition ([15]; at 0.5 µM) was -15.5% (inactive) and the inhibition ([15]; cisplatin combo, at 0.05 µM) was -19.6%. It also gave an inhibition ([15]; cisplatin combo, at 0.5 µM) of -24.4%, an inhibition ([15]; cisplatin combo, at 5 µM) of -46.7% and an inhibition ([15]; measured here: 5 uM single agent, at 5 µM) of -9.28%. For the same compound, the inhibition ([16]; at 0.5 µM) was -34.4% (inactive), the inhibition ([16]; measured here: with BGB IC20, at 0.5 µM) was -54.6% and the inhibition ([16]; measured here: with BGB IC20, at 5 µM) was -12.9%. It also gave an inhibition ([16]; measured here: with cisplatin IC20, at 0.5 µM) of -48.5%, an inhibition ([16]; measured here: with cisplatin IC20, at 5 µM) of -38% and an inhibition ([16]; single agent, at 5 µM) of -20%. The inhibition ([17]; at 0.5 µM) was -25.9% (inactive), the inhibition ([17]; measured here: BGB combination, at 0.5 µM) was -33% and the inhibition ([17]; measured here: BGB combination, at 5 µM) was -23.4%. For the same compound, the inhibition ([17]; measured here: cisplatin combination, at 0.5 µM) was -31%, the inhibition ([17]; measured here: cisplatin combination, at 5 µM) was -8.45% and the inhibition ([18]; at 0.5 µM) was -12.4% (inactive). For the same compound, the inhibition ([18]; cisplatin combination, at 0.5 µM) was -15.3%, the inhibition ([18]; cisplatin combination, at 5 µM) was -29.8% and the inhibition ([18]; measured here: BGB IC40 combination 0.05 uM, at 0.05 µM) was -6.48%. For the same compound, the inhibition ([18]; single agent, at 5 µM) was -11.8%.

With Cc1ncsc1CCCl the fluorescence ratio (interference) [2] was 1 (inactive), the remaining activity [19] was 110% (inactive) and the outcome [11] was “inactive”.

In the case of CCOC(=O)CC(SP(=S)(OC)OC)C(=O)OCC (stereo unspecified), the luciferase signal [12] is reported as 52 AU (inactive).

With COc1ccc2c(c1OC)CN1CCc3cc4c(cc3C1C2)OCO4 (stereo unspecified) the fluorescence slope change [1] was 24.8% (inactive), the outcome [4] was “inactive” and the AC50 [5] was 14800 nM (active). The AC50 [6] was 16600 nM (active) and the outcome [9] was “inactive”.

With CN(C)CCc1ccc(O)cc1 the outcome [4] was “inactive”, the outcome [5] was “inactive” and the outcome [6] was “inactive”. For the same compound, the outcome [9] was “inactive”.

For OC(c1ccccc1)(c1ccccc1)C1CCNCC1, the fluorescence slope change [1] was 93.1% (active).

With O=C(CCCN1CCC(n2c(=O)[nH]c3ccccc32)CC1)c1ccc(F)cc1 the fluorescence slope change [1] was 57.5% (active).

With [N-]=[N+]=CC(=O)OC[C@H](N)C(=O)O the luciferase signal [12] was 40 AU (inactive).

With COc1cccc2c1C(=O)c1c(O)c3c(c(O)c1C2=O)C[C@@](O)(C(=O)CO)CC3OC1CC(N2CCOC(OC)C2)C(O)C(C)O1 (stereo partly specified) the AC50 [3] was 4.17 nM (active), the AC50 [7] was 7.42 nM (active) and the AC50 [8] was 23.5 nM (active). For the same compound, the AC50 [20] was 14.8 nM (active) and the IC50 [10] was 332 nM (active).

With COP(=S)(OC)Oc1ccc(Sc2ccc(OP(=S)(OC)OC)cc2)cc1 the luciferase signal [12] was 80 AU (inactive).

In the case of COc1ccc2c(c1OC)C(=O)O[C@H]2[C@@H]1c2cc3c(cc2CCN1C)OCO3, the fluorescence ratio (interference) [2] is reported as 1 (inactive) and the outcome [11] is reported as “inactive”.

For CN(C)C(=S)SSC(=S)N(C)C, the luciferase signal [12] was 64 AU (inactive).

In the case of CN1C[C@H](CNC(=O)OCc2ccccc2)C[C@@H]2c3cccc4c3c(cn4C)C[C@H]21, the fluorescence slope change [1] is reported as 18.1% (inactive), the fluorescence ratio (interference) [2] is reported as 1 (inactive) and the remaining activity [19] is reported as 86.6% (inactive). The outcome [11] was “inactive” and the luciferase signal [12] was 40 AU (inactive).

With Clc1ccc(COC(Cn2ccnc2)c2ccc(Cl)cc2Cl)c(Cl)c1 (stereo unspecified) the luciferase signal [12] was 48 AU (inactive).
